Measured values reported in PubChem BioAssay AID2314 (National Center for Advancing Translational Sciences (NCATS), 2010).
Several values for one entry are separate records, joined by “and”; a condition that tells them apart may be missing. Equal values may be shown once. The whole screen tested about 300,000 compounds, of which about 37,000 (12%) were called active. Rule as the data show it: active = max response mostly above about 13% (no sharp cut-off); inactive = mostly below about 14%. The sample as a whole holds a higher share of actives than the screen did.

Assay: Cycloheximide Counterscreen for Small Molecule Inhibitors of Shiga Toxin; also: read at 38.3 µM for the half of the compounds with a filed dose; 0% is about no effect
Conditions: cell reporter, cycloheximide protein synthesis inhibition counterscreen; hits give high values
In the case of `COc1cccc(CN(C)CC2CCCN(CCc3ccc(Cl)cc3)C2)c1OC` (stereo not drawn), the max response is reported as -1.16% (inactive).
For `COc1ccccc1Oc1nc(-c2cccnc2)nc2ccccc12`, the max response was 6.84% (inactive).
For `CCCCC(O)(CCCC)C(=O)NN(C(=O)CCl)c1ccccc1`, the max response was 4.18% (inactive).
With `COc1cc(C(=S)N2CCOCC2)ccc1O` the max response was -0.128% (inactive).
In the case of `CC(NC(=O)c1cccc2ccccc12)c1ccc2c(c1)CCCC2` (stereo not drawn), the max response is reported as -1.47% (inactive).
For `C[C@@]12C(=O)N(c3cccc(Br)c3)C(=O)N1[C@H](c1ccc(Cl)cc1)[C@@H]1C(=O)N(C3CCCCC3)C(=O)[C@@H]12`, the max response was -2.82% (inactive).
In the case of `CN(C)c1nc(Nc2ccc(Cl)c(Cl)c2)nc(N(C)C)n1`, the max response is reported as 1.57% (inactive).
With `O=C(N/N=C/c1ccc(O)c(O)c1)C1c2ccccc2Oc2ccccc21` the max response was -0.597% (inactive).
With `CC(C)n1cnc2c(Nc3cccc(Cl)c3)nc(N(CCO)CCCO)nc21` the max response was -7.35% (inactive).
With `CCOC(=O)c1cc(S(=O)(=O)NCCc2ccc(OC)c(OC)c2)cn1C` the max response was -2.67% (inactive).
For `CCCc1cc(C(=O)Nc2ccc(Cl)cn2)cs1`, the max response was 30.5% (active).
In the case of `Cc1ccccc1C(=O)OC1OC(=O)C(Cl)=C1Nc1ccccc1` (stereo not drawn), the max response is reported as 0.412% (inactive).
For `O=C(Nc1ccc(F)cc1)c1ccc(S(=O)(=O)NCc2cccnc2)cc1`, the max response was 13% (inactive).
With `CC1CN(CCCOc2ccccc2-c2ccccc2)CC(C)O1` (stereo not drawn) the max response was -3.01% (inactive).
In the case of `Cc1ccc(OCc2cc(C(=O)N(C)CCc3ccccc3)no2)cc1C`, the max response is reported as 62.4% (active).
In the case of `COc1ccc(C2CC(c3ccccc3)=NN2C(=O)c2ccc(Cl)c([N+](=O)[O-])c2)cc1` (stereo not drawn), the max response is reported as 12.9% (inactive).
With `CCOc1ccc(S(=O)(=O)N2CCC(c3ccccc3)CC2)cc1C(=O)O` the max response was -3.04% (inactive).
In the case of `COc1ccc(C(=O)CSc2nnnn2C)c(OC)c1`, the max response is reported as -3.16% (inactive).
In the case of `CCOc1ccc(NC(=O)C2CCN(C(=O)N3CCOc4ccccc43)CC2)cc1`, the max response is reported as -1.22% (inactive).
With `C/C(CC1CC(C)(C)OC1=O)=N/Nc1nc(-c2ccccc2)cs1` (stereo not drawn) the max response was 24.7% (active).
For `O=C(O)c1ccc2c(=O)n3c(nc2c1)/C(=C/c1ccc(Cl)c([N+](=O)[O-])c1)CC3`, the max response was -1.06% (inactive).
In the case of `O=C1CN(c2nc(-c3ccccc3)c3cc(Br)ccc3n2)c2ccccc2N1`, the max response is reported as -2.03% (inactive).
With `O=c1[nH]cnc(O)c1C(c1ccc(F)cc1)c1c(O)nc[nH]c1=O` the max response was -2.78% (inactive).
In the case of `CCC(=O)Nc1sc(C(=O)Nc2ccccc2)c(C)c1C(=O)OC`, the max response is reported as 6.77% (inactive).
For `O=C(c1ccccc1)c1ccc(C(=O)N2CCN(c3ccccc3)CC2)cc1`, the max response was 11.3% (inactive).
With `COc1ccc(CCNC(=O)CCn2c(=O)c3ccccc3n(CC(=O)NCC3CCCO3)c2=O)cc1OC` (stereo not drawn) the max response was 11% (inactive).
In the case of `CCC(=O)Nc1cccc(NC(=O)CSc2nnc(-c3ccc(NS(C)(=O)=O)cc3)n2C)c1`, the max response is reported as -1.2% (inactive).
With `O=c1[nH]c(N2CCOCC2)nc2ccccc12` the max response was -4.42% (inactive).
In the case of `O=C(CCCOc1ccc(Cl)cc1Cl)NNC(=O)C1CCC1`, the max response is reported as 3.02% (inactive).
With `Cn1nccc1C(=O)N1CCCC(C(=O)c2ccc(Oc3ccccc3)cc2)C1` (stereo not drawn) the max response was -1.23% (inactive).
In the case of `CCOC(=O)N/N=C/c1cn(Cc2ccccc2Cl)c2ccccc12`, the max response is reported as 4.93% (inactive).
In the case of `COc1ccccc1Nc1ncc(C(C)=O)c(C)n1`, the max response is reported as 17% (active).
With `O=[N+]([O-])c1ccc2c(c1)Nc1nc3ccccc3nc1N2` the max response was 22.7% (active).
For `COc1ccc(-c2csc3ncnc(N4CCN(S(=O)(=O)c5ccccc5C#N)CC4)c23)cc1`, the max response was -2.23% (inactive).
In the case of `O=C(CSc1ccc(-c2ccco2)nn1)NCc1ccc2c(c1)OCO2`, the max response is reported as 3.12% (inactive).
For `CCOC(=O)c1sc2nc(SC)nc(-c3ccccc3)c2c1N`, the max response was -2.15% (inactive).
With `Cc1c(Cl)c([N+](=O)[O-])nn1Cc1ccc(C(=O)N/N=C\c2cc(Cl)ccc2O)o1` the max response was 9.36% (inactive).
With `C=CCn1cc(C(=O)NCc2ccc(Cl)cc2)c(=O)c2cc(S(=O)(=O)N(CC)CC)ccc21` the max response was -6.07% (inactive).
With `Cc1ccc(SCC(=O)c2cc(C)c(OC(=S)N(C)C)c(C)c2)cc1` the max response was 26.1% (active).
With `Cn1c(CNc2nc(-c3ccccc3)cs2)nnc1SCC(=O)c1ccccc1` the max response was -2.68% (inactive).
With `CNC(=O)CN1C(=O)NC(c2ccccc2)(c2ccccc2)C1=O` the max response was -2.25% (inactive).
With `CCOc1ccc(OCCSc2nc3ccccc3n2CC(=O)O)cc1` the max response was -2.45% (inactive).
With `CC(=O)c1cc(C#N)c(N2CCCCC2)nc1C` the max response was 2.13% (inactive).
In the case of `CCOC(=O)c1c(NC(=O)CSc2nccc(=O)[nH]2)sc(C)c1C`, the max response is reported as -2.23% (inactive).
For `O=C(c1ccc(Cn2cc([N+](=O)[O-])cn2)o1)N1CCCC1`, the max response was -2.92% (inactive).
In the case of `Cc1cc(C)c(NC(=O)CN2CCCCCC2)c(C)c1`, the max response is reported as 34.2% (active).
In the case of `Cc1noc(NS(=O)(=O)c2ccc(NC(=O)c3oc4ccc(F)cc4c3C)cc2)c1C`, the max response is reported as -2.38% (inactive).
For `CC(=O)NC1=NN(C(C)=O)C(C)(c2ccc(Cl)s2)S1` (stereo not drawn), the max response was -1.1% (inactive).
In the case of `CCOC(=O)c1c(NC(=O)CNC2CCCc3ccccc32)sc(C(N)=O)c1C` (stereo not drawn), the max response is reported as 9.96% (inactive).
In the case of `CN1CCN(c2ccc([N+](=O)[O-])c(Sc3nc4ccccc4[nH]3)c2)CC1`, the max response is reported as -2.61% (inactive).
With `Cn1c(=NC(=O)CSCC(=O)N2CCCCC2)sc2ccccc21` the max response was 2.51% (inactive).
In the case of `Cc1ccc(-c2noc(CSc3nnc(-c4cccs4)n3C)n2)cc1`, the max response is reported as 5.33% (inactive).
For `Nc1c(Cl)cc(-c2csc(N3CCCC3c3nc4cc(Cl)c(Cl)cc4n3CCOCCO)n2)cc1Cl` (stereo not drawn), the max response was 2.13% (inactive).
In the case of `Cc1ccc(COc2ccc(C(=O)NN)cc2)cc1`, the max response is reported as 15.8% (inactive).
With `CCCCNC(=O)N1CCCC(N(C)CCc2ccc(OC)c(OC)c2)C1` (stereo not drawn) the max response was -0.786% (inactive).
For `Cc1ccc2nc(COc3ccc(N(C)S(=O)(=O)c4ccccc4)cc3)cc(=O)n2c1`, the max response was -1.15% (inactive).
For `Cc1cc(NC(=O)CSc2nnnn2-c2ccc(F)cc2)no1`, the max response was -1.5% (inactive).
In the case of `Cc1cccc(CNS(=O)(=O)c2ccc(-c3cnc(C4CC4)o3)cc2)c1`, the max response is reported as 18.8% (inactive).
With `Cc1ccc2nc(Nc3ccccc3)cc(C)c2c1` the max response was 51.1% (active).
For `CCn1c(SCC(=O)N(C)C2CCS(=O)(=O)C2)nnc1-c1cccs1` (stereo not drawn), the max response was -1.86% (inactive).
For `c1ccc(-c2nccc(-c3ccc(-n4cnc5ccccc54)cc3)n2)nc1`, the max response was -1.84% (inactive).
In the case of `Cc1c(CCO)c(=O)[nH]n1C(=O)c1c(F)cccc1F`, the max response is reported as 17% (inactive).
In the case of `CC1CC(=O)N(CC(=O)Nc2cccc(Cl)c2)c2ccccc2S1(=O)=O` (stereo not drawn), the max response is reported as -1.52% (inactive).
For `Cc1cc(C)cc(NC(=O)NC2CCCCCCC2)c1`, the max response was 17.4% (active).
With `O=C(Nc1ccccc1)/C(=C\c1ccco1)NC(=O)c1ccco1` the max response was 25.7% (inactive).
For `COc1cccc(N(CC(=O)NC2CCCC2)C(=O)CCCC(=O)Nc2ccccn2)c1`, the max response was -1.64% (inactive).
For `COc1ccc(CNC(=O)C(c2ccc(O)cc2)N(Cc2ccco2)C(=O)c2snc(C(N)=O)c2N)cc1` (stereo not drawn), the max response was 2.14% (inactive).
In the case of `Cc1ccc2c(CC(=O)NCc3cccs3)coc2c1`, the max response is reported as 29.3% (active).
With `O=C(CCc1ccccc1)NCCc1cccs1` the max response was 36.1% (active).
In the case of `Cc1nn(-c2ccccc2)c(C)c1/C=N/NC(=O)CSc1nc2ccccc2c(=O)n1-c1ccccc1`, the max response is reported as -2.06% (inactive).
For `COc1ccc(/C=C/C2=CC(C)(C)NC(=S)N2)c(OC)c1`, the max response was 5.95% (inactive).
With `COc1cc(NS(=O)(=O)c2ccc3ccccc3c2)c2ncccc2c1` the max response was -1.06% (inactive) and -1.79% (inactive).
For `Cc1nn(CCOc2ccccc2)c(=O)n1-c1ccccc1F`, the max response was 49.6% (active).
For `CN1C/C(=C/c2cccs2)C(=O)/C(=C\c2cccs2)C1`, the max response was 35.9% (active).
For `COc1cccc2cc(C(N)=O)/c(=N\NC(=O)c3ccccc3)oc12`, the max response was 36.9% (active).
With `COc1ccc(S(=O)(=O)N2CCCC(C(=O)Nc3ccc(NC(=O)c4ccccn4)cc3)C2)cc1` (stereo not drawn) the max response was 40.2% (active).
For `COc1ccc(C2CC(c3cccs3)=NN2C(=O)COC(=O)c2cc3ccccc3cc2O)cc1OC` (stereo not drawn), the max response was -1.77% (inactive).
With `CCCc1ccc(OCC(=O)NNC(=S)NC(=O)c2ccco2)cc1` the max response was -2.62% (inactive).
For `O=C1C(=O)N(CCCN2CCOCC2)C(c2ccc([N+](=O)[O-])cc2)/C1=C(\O)c1ccc2c(c1)OCCO2` (stereo not drawn), the max response was 13.6% (inactive).
In the case of `O=[N+]([O-])/C=C/c1ccc2c(ccn2Cc2ccccc2)c1`, the max response is reported as -1.88% (inactive).
With `O=S(=O)(Nc1ccccc1)c1ccc(NS(=O)(=O)c2cccs2)cc1` the max response was -2.66% (inactive).
In the case of `CCc1ccc(CN(C)C(=O)C2CCC(=O)N(Cc3cccc(OC)c3)C2)nc1` (stereo not drawn), the max response is reported as 4.36% (inactive).
For `Cc1cc2nc(C)n(CCCNC(=O)Nc3ccccc3)c2cc1C`, the max response was -3.47% (inactive).
For `CN1CCN(/N=C/c2ccc(-c3ccc([N+](=O)[O-])cc3)o2)CC1`, the max response was 31.4% (active).
For `Cc1ccc(C)c(C(C)NC(=O)C2CCCO2)c1` (stereo not drawn), the max response was -2.44% (inactive).
In the case of `CCCC1(C(=O)OCC)NC(c2ccc(N(C)C)cc2)C2C(=O)N(c3ccc4c(c3)OCCO4)C(=O)C21` (stereo not drawn), the max response is reported as -5.79% (inactive).
With `CCCCc1nc(SCC(=O)Nc2nnc(C(C)C)s2)n[nH]1` the max response was 26.4% (inactive).
In the case of `COc1ccc(CCNC(=O)CSc2nnc(CNC(=O)c3cccs3)o2)cc1OC`, the max response is reported as -3.82% (inactive).
With `N#Cc1cc([N+](=O)[O-])ccc1NCC1CCCO1` (stereo not drawn) the max response was -4.48% (inactive).
In the case of `CCOC(=O)c1sc(NC(=O)CSc2nc(C)cc(C(F)(F)F)n2)c(C#N)c1C`, the max response is reported as 1.11% (inactive).
For `COc1ccc(C)cc1NC(=O)Nc1ccccc1SC`, the max response was 0.774% (inactive).
For `COc1ccccc1N1CCN(C(=O)c2ccc(Cl)c(S(=O)(=O)N3CCCC3)c2)CC1`, the max response was 1.2% (inactive).
In the case of `Cc1ccc(Oc2ccc(N)cc2)cc1`, the max response is reported as 14.2% (active).
